Screens from PubChem.
Sampled rows, rich in hits. Any-hit rate of the full collection: about 4.6%.
D1 antag = Antagonist of Human D 1 Dopamine Receptor: qHTS | D(1A) dopamine receptor (Homo sapiens), P21728 | activity change, negative = inhibition, % at 10 µM | HEK293 TREx D1 cells, calcium flux, dopamine EC80; stronger effect = lower value | AID 504652, 2011 | actives 3.2% (n = 360,000); in the data active = activity change below about -30%
Target sequence (P21728 whole entry, looked up): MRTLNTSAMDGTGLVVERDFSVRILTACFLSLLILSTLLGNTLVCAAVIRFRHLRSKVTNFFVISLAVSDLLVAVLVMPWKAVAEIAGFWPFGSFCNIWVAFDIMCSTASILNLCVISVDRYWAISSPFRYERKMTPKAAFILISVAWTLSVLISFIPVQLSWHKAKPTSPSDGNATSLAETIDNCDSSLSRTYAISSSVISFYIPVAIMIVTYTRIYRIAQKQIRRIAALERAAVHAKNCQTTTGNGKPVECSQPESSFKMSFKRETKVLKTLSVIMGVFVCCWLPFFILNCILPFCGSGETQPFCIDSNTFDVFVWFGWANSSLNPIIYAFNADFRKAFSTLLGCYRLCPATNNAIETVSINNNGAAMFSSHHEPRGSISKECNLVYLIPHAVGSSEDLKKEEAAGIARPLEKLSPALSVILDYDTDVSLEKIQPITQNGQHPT
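Compound effects on dopamine-evoked calcium signalling were measured in tetracycline-induced HEK293 Trex D1 cells. Dopamine at EC80 followed a 180 s compound pre-read, and fluorescence was tracked kinetically for 180 s more.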
TRHR ag = qHTS for Small Molecule Agonists and Allosteric Enhancers of Human TRH Receptor: Primary Screen for Agonists; actives 0.18% (n = 360,000); TRHR cells, calcium flux fluo-8, FDSS agonist mode; activation, % at 2 µM; Thyrotropin-releasing hormone receptor (Homo sapiens), P34981
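Fluo-8-loaded TRHR cells; 10 s baseline, compound added, kinetic Ca2+ fluorescence read 1/s, agonist mode.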
D1 potentiator = Potentiators of Human D1 Dopamine Receptor: qHTS | D(1A) dopamine receptor (Homo sapiens), P21728 | HEK293 TREx D1 cells, calcium flux, dopamine EC20 potentiation | potentiation, % at 10 µM | actives 0.036% (n = 360,000) | AID 504651, 2011; in the data active = potentiation above about 30%
D1 ag = Allosteric Agonists of the Human D1 Dopamine Receptor: qHTS; actives 1% (n = 360,000); HEK293 T-REx D1 cells, calcium flux, agonist mode; D(1A) dopamine receptor (Homo sapiens), P21728; AID 504660, 2011; activation, % at 2 µM
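Inducible HEK293 T-REx D1 cells, force-coupled to calcium signalling, were plated at 4000 cells/well with tetracycline and held overnight at 30 C. After no-wash calcium dye loading, compound-evoked calcium rise over 180 s flagged agonists.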
TRHR enhancer = qHTS for Small Molecule Agonists and Allosteric Enhancers of Human TRH Receptor: Primary Screen for Enhancers; TRHR cells, fluo-8 calcium fluorescence, EC20 TRH enhancement; enhancement, % at 2 µM; actives 0.66% (n = 360,000); AID 493056, 2011; in the data active = enhancement above about 30%
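TRHR-expressing cells loaded with fluo-8 calcium dye were read kinetically (ex 480/em 530) during compound addition, then stimulated with an EC20 of TRH (10 nM final). Enhancement of the Gq-mediated intracellular calcium response was scored.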
Large screens that a line does not name were inactive; ! = not confirmed by another sample. Cut-off read from the data, not from the text of the source, unless noted: active = activation above about 30%; inactive = the rest.

Cc1ccc(C(=O)OCC(=O)N2CCCC2)cc1	D1 antag -56
O=C(Nc1cccc(Cl)c1N1CCOCC1)c1cc([N+](=O)[O-])ccc1N1CCOCC1	none
COC(=O)/C=C1/S/C(=N/NC(=O)c2ccc(Cl)cc2Cl)NC1=O	none
Cc1ccc(SCCNC(=O)/C=C/c2ccc([N+](=O)[O-])cc2)cc1	none
N=c1n(CCN2CCCCC2)c2ccccc2n1CC(O)COc1ccccc1 (stereo unspecified)	none
CC(=O)N1CCN(S(=O)(=O)c2cccc(C(=O)Nc3cc(C(F)(F)F)ccc3N3CCOCC3)c2)CC1	D1 antag -31
CCOC(=O)c1c(C)[nH]c(C)c1S(=O)(=O)N(C)CC(=O)Nc1cc(C)ccc1OC	D1 antag -40
COc1ccc(C(=O)COC(=O)CN2C(=O)C3C4C=CC(C5CC45)C3C2=O)cc1 (stereo unspecified)	D1 antag -33
COc1cc(CNCc2ccccc2)cc(Cl)c1OC	none
CC(=O)N1c2ccc(S(=O)(=O)N3CCC(C(=O)N4CC(C)CC(C)C4)CC3)cc2CC1C (stereo unspecified)	none
Cc1ccc(Cn2nc(C)c(NC(=O)C3(C)CC3(Br)Br)c2C)cc1 (stereo unspecified)	D1 antag -38
Cc1ccc(C(=O)NCCc2nnc3c(C(F)(F)F)cc(Cl)cn23)o1	D1 antag -33
COc1cccc(/C=C(\CC(=O)O)c2nc3ccccc3s2)c1	TRHR enhancer 34.3
CC(C)[C@H](NC(=O)c1ccccc1Br)C(=O)OCc1nc2ccsc2c(=O)[nH]1	D1 antag -30
O=C(NN1CCOCC1)c1cccc(Cl)c1	none
O=C1c2cccc3c(N4CCCCC4)ccc(c23)C(=O)N1c1cccc(O)c1	TRHR ag 73.3, D1 ag 300.2
CCCCN(C)CC(O)Cn1cc(/C=C/C(=O)c2ccc(C)cc2)c2ccccc21 (stereo unspecified)	D1 ag 33
COc1ccc(C2/C=C\CN(C(=O)C3CCCC3)CC(=O)N2Cc2ccc(F)cc2)cc1 (stereo unspecified)	D1 antag -34
COc1ccccc1OCCSc1nc2ccc([N+](=O)[O-])cc2s1	D1 antag -57.1
CCCCN(CC)C(=O)CSc1nc2n[nH]c(C)c2c(=N)n1-c1cccc(OC)c1	none
C/C(=N\NC(=O)Cc1ccc(Cl)cc1)c1ccccc1O	D1 antag -35.8
COc1ccc2[nH]cc(C(O)CN3CCN(c4ccccc4)CC3)c2c1 (stereo unspecified)	none
O=C(NCC(c1ccco1)N1CCCCC1)c1ccc(S(=O)(=O)Nc2ccccc2)cc1 (stereo unspecified)	none
Cc1nnc(SCC(=O)Nc2ccccc2NC(=O)CSc2nnc(C)s2)s1	D1 antag -33
CC(C)(C)c1ccc(C(=O)NCC(c2cccs2)S(=O)(=O)c2cccs2)cc1 (stereo unspecified)	TRHR enhancer 45
CCc1cccc(NC(=O)c2c(N3CCCC3=O)c3cc(C)ccc3n2C)c1	none
O=C(Nc1noc2ccccc12)c1ccc(F)cc1	TRHR enhancer 46.0
COc1cc(/C=C2\SC(=S)N(NC(=O)c3ccncc3)C2=O)ccc1O	none
CCOc1ccccc1NC(=O)CSc1nc2ccccc2nc1Cc1ccc(C)cc1	none
Cc1ccc([N+](=O)[O-])cc1N	none
CCCN(CCC)CCCNC(=O)c1sc2nc3n(c(=O)c2c1C)CCC3	none
CCN(CC)c1ccc(NC(=O)CN2CCN(c3nc(C)cc(C)n3)CC2)cc1	D1 antag -33
N#C/C(=C/c1ccc(O)c(O)c1)C(=O)NCc1ccc(Cl)cc1	D1 antag -33, D1 ag 79 (no result: D1 potentiator)
